Screens from PubChem.
SW480 rereplic – DNA re-replication induction in SW480 cells. 1.8% of 340,000 active. SW480 DNA re-replication, Hoechst DNA content imaging, 48 h. Potency, µM (top dose mostly 46.1 µM), for inactives: top-dose re-replication activation, most hits filed as activators. AID 624297; further: % of control where 0% means no effect; nearly all actives have a fitted effect of over 55% in size
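DNA re-replication was detected as more nuclei of elevated Hoechst intensity after 48 hr exposure to compound (23 nL pinned per well of 250 cells).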
KB-V1 cytotox – KB-V1 MDR subline cytotoxicity; KB-V1 MDR cells viability, CellTiter-Glo, 72 h; Potency, µM (doses to about 46.1 µM), most hits filed as cytotoxic; 3.4% of 400,000 active; AID 1347076; further: on the % scale 0 is the no-effect control and ±100 the full control effect; nearly all actives have a fitted effect of over 60% in size
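qHTS viability screen in drug-selected KB-V1 MDR cells: 72 h compound treatment at 37 degrees C, ATP luminescence end point.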
ELG1 repair inh – ELG1-dependent DNA repair inhibition | HEK293T ELG1-luciferase reporter, luminescence, 16 h; DNA damage induced by 5-fluorouridine | Potency, µM (series often up to 46.1 µM), without a hit: top-dose activity change, negative = inhibition, hits mostly inhibitors | 2.3% of 330,000 active | AID 504467; further: on the % scale 0 is the no-effect control and ±100 the full control effect; nearly all actives have a fitted effect of over 55% in size
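HEK293T cells expressing luciferase-tagged ELG1 (2,000/well) received 5-Fluorouridine plus compound or DMSO for 16 hr at 37 °C. Luciferase was read by ONE-Glo luminescence after 30 min at room temperature.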
MCF10A rerep – inducers of DNA re-replication in MCF 10A breast cells; Potency, µM (doses to about 46.1 µM), for inactives: at the highest dose activity, positive = re-replication, actives largely listed as activators; 2.9% of 350,000 active; MCF 10A DNA re-replication, Hoechst nuclear intensity, 48 h; AID 624296; further: % of control where 0% means no effect; nearly all actives have a fitted effect of over 50% in size
KB-3-1 tox – kills parental KB-3-1 adenocarcinoma cells; 1.4% of 400,000 active; KB-3-1 viability, CellTiter-Glo ATP luminescence, 72 h; Potency, µM (top dose mostly 46.1 µM), most hits filed as cytotoxic; further: on the % scale 0 is the no-effect control and ±100 the full control effect; nearly all actives have a fitted effect of over 60% in size
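Parental KB-3-1 adenocarcinoma cells in phenol-red-free DMEM with 10% FBS were pin-treated with compounds at several concentrations, incubated 72 h at 37 °C, and viability read by CellTiter-Glo luminescence; concentration-effect curves were fitted after normalization.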
* hit, by the source's call; i = inactive; u = inconclusive; x = no result given; ! = not confirmed by another sample. Rows were chosen to be rich in hits. Some 8.1% of all compounds tested hit in one or more screens of this group. The call rests on the fitted dose curve; in most records, active means well fitted curve in the direction sought with a large enough effect; inconclusive means small, poorly fitted or top-dose-only effect, or another doubt; inactive means no such curve, though single readings can be large; an effect the other way counts as inactive or inconclusive. Potency means the concentration at half of the fitted maximal effect.

SMILES	SW480 rereplic	KB-V1 cytotox	ELG1 repair inh	MCF10A rerep	KB-3-1 tox
COc1ccc(C2=C(C=C(C#N)C#N)C(c3ccccc3C)c3ccccc3O2)cc1OC (configuration not stated)	u	15µM*	u	-53%	i
CN1CC=C2C(C#N)=C(N)C(C#N)(C#N)[C@H](c3cccs3)[C@H]2C1	-4%	i	-11%	-2%	i
CC(C)C(=O)Nc1ccc(Cl)cc1-c1nc2ccccc2[nH]c1=O	0%	i	-21%	14%	i
CCC/C(=C1/c2ccccc2C(=O)N1c1ccccc1)c1ccc2[nH]ccc2c1	u	u	-20%	u	i
CCc1cccc(OCC(=O)Nc2ccc(C)c(S(=O)(=O)N3CCCCCC3)c2)c1	-266%	i	0%	-27%	i
O=C(C/C=N\OCc1ccc([N+](=O)[O-])cc1)Nc1ccc(Cl)cc1	-13%	i	19%	8%	i
CCCCC(=O)OC1=C(C(=O)c2ccccc2)N(C)S(=O)(=O)c2ccccc21	x	i	x	x	u
CCOC(=O)c1cnc(SCc2cccc3ccccc23)nc1N	-4%	18µM*	10%	15%	u
COc1ccc(NC(=O)c2ccc(NC(=O)C3CC3)cc2)cc1	-7%	i	u	2%	i
COc1cccc(C(=O)Nc2ccccc2SCc2cc(=O)c3cccc(C)c3[nH]2)c1	x	i	x	x	i
COc1ccc(CCC(=O)Nc2ccc(C)c([N+](=O)[O-])c2)cc1	14%	21µM*	-3%	19%	i
COc1ccc(S(=O)(=O)N2CCOCC2)cc1NC(=O)COC(=O)c1ccc([N+](=O)[O-])s1	3%	i	23µM*	4%	u
CCCc1c(C(=O)Nc2ccc(F)cc2F)cnn1-c1ccccc1	-2%	u	u	2%	i
NNc1nc(Nc2ccccc2)nc(N2CCCCC2)n1	22%	u	-18%	-2%	i
CC1=CC(C)(C)N(S(=O)(=O)c2ccc(F)cc2)c2ccc(C)cc21	-1%	7.3µM*	-4%	-5%	23µM*
CCc1c(O)nc(SCC(=O)Nc2ccccc2)n(-c2ccccc2)c1=O	21µM*	i	1%	3.7µM*	i
CC(=O)N/N=c1\sc2ccccc2n1C	-8%	i	11%	-1%	i
CCOC(=O)N/N=C/c1ccc(N(CC)CC)cc1O	16µM*	u	u	23µM*	21µM*
COCCn1c(SCC(=O)Nc2sccc2C(N)=O)nc2cc(Cl)ccc2c1=O	15%	i	23µM*	26%	i
Cc1cccc(C)c1NC(=O)CNC(=O)c1cncc(Br)c1	u	u	20%	-3%	i
CCOC(=O)N1CCC(Nc2nc3ccccc3n3nnnc23)CC1	8%	2.3µM*	-3%	u	i
O=C1C=CC(=O)N1c1ccc(Nc2ccccc2)cc1	u	i	x	u	i
CC1CCc2c(C(=O)NCC3CCCO3)csc2C1 (configuration not stated)	-1%	i	u	1%	i
CCOc1ccc(NC(=O)CN(C)C(=O)c2c(-c3c(F)cccc3Cl)noc2C)cc1OCC	-67%	i	u	-2%	i
O=C(c1cc([N+](=O)[O-])ccc1N1CCCC1)N1CCCCC1	19%	i	13%	1%	i
SMILES	SW480 rereplic	KB-V1 cytotox	ELG1 repair inh	MCF10A rerep	KB-3-1 tox
O=C(Nc1ccc(C(=O)N2CCOCC2)cc1)c1cc(-c2cccnc2)nc2ccc(Br)cc12	u	i	9.2µM*	-1%	u
CCOC(=O)c1ccc(CNC(=O)CSc2nnc(-c3ccncc3)o2)cc1	8%	u	0%	11%	i
CCCCCNC(=O)C1CCC(Cn2c(=O)c3sccc3n(CC(=O)N3CCCC3)c2=O)CC1 (configuration not stated)	x	i	x	x	i
c1ccc(-n2nnnc2-c2cccc3ccccc23)cc1	5.8µM*	x	x	23µM*	x
CCOC(=O)c1c(C)[nH]c(C(=O)N/N=C\c2ccccc2O)c1C	5.2µM*	2.1µM*	u	u	u
COC(=O)C1=CN(c2ccc(F)cc2)C(N)=C(C#N)C1c1ccc(-c2ccccc2)cc1 (configuration not stated)	x	16µM*	x	x	u
Cc1ccc(NC(=O)c2ccc(F)c(S(=O)(=O)N3CCOCC3)c2)cc1F	2%	3.7µM*	-13%	2%	i
COc1ccc(CN2CCN(S(=O)(=O)c3ccc(F)cc3)CC2)cc1OC	-5%	i	13µM*	1%	i
CC1C(=O)N2CCCc3cc(NS(=O)(=O)c4ccc(F)cc4)cc1c32 (configuration not stated)	-12%	i	23%	10%	i
CCN(CC)C(=O)CSc1nc2cc3c(cc2c(=O)n1CCCCCC(=O)NCc1ccc(OC)cc1)OCO3	16%	u	-32%	18µM*	i
CS(=O)(=O)N(Cc1ccc(Cl)cc1)c1ccc(C(=O)NCc2ccccn2)cc1	1%	i	4%	-1%	i
Cc1ccc(C(=O)c2cn[nH]c2-c2ccccc2O)cc1	-4%	i	u	u	i
COc1ccc(C[C@H]2CN3C(=NC[C@@H]3Cc3ccc(O)cc3)N2CCNC(=O)c2ccc(C)c(Br)c2)cc1	-19%	i	-8%	5%	16µM*
Cc1ccc(C(=O)N/C(=C\c2ccco2)C(=O)NCc2cccnc2)cc1	-9%	i	5%	0%	i
CC(=NCc1ccco1)c1c(O)n(C2CCCCC2)c(=O)[nH]c1=O	12%	5.8µM*	-12%	6%	i
Cc1cc(OCC(=O)Nc2ccccc2N2CCCCC2)ccc1C(C)C	u	i	0%	u	i
C=CCN=C1S/C(=C\c2ccc(N(C)C)cc2)C(=O)N1CC=C	u	i	4%	18µM*	i
Cc1ccc(NC(=O)CCl)c(C)c1	u	u	u	u	16µM*
COc1ccc2c(c1)CC/C(=C/c1cc(OC)c(OC)c(OC)c1)C2=O	4%	i	18µM*	u	i
O=C(c1cc([N+](=O)[O-])ccc1Cl)N1CCc2ccccc21	-9%	i	-2%	0%	i
COc1ccc(CCNC(=O)c2ccc(CS(=O)(=O)c3ccc(C)cc3)o2)cc1OC	-4%	4.6µM*!	16µM*	26%	u
